Assay results taken from PubChem BioAssay AID590 (National Center for Advancing Translational Sciences (NCATS), 2007).
In all, about 59,000 compounds went through this assay and about 6,500 (11%) were called active. Inconclusive results (about 15%) are left out. Rule as the data show it: active = max dye-equivalent concentration above about 10 nM; inconclusive = mostly about 1.1 nM to 9.6 nM; inactive = weaker than that. Many of the other results were omitted from the sample, so actives are more common in it than they were.

test: qHTS Assay for Spectroscopic Profiling in A350 Spectral Region; conditions: Compound autofluorescence, 340/450 nm, Alexa 350 dye-equivalents; hits give high values

**Q.** Which max dye-equivalent concentration does the source give for `COc1ccc(N2C(=O)CC(N3CCC(C(N)=O)CC3)C2=O)cc1` (stereo not drawn) here?
**A.** The max dye-equivalent concentration was “inactive”.

**Q.** For `CCCOc1ccc(NC(=O)C2CCCNC2=O)cc1` (stereo not drawn), which max dye-equivalent concentration is on record?
**A.** Its max dye-equivalent concentration is “inactive”.

**Q.** For `CC(=O)OCc1cc(=O)n(C)c(=O)n1C`, which max dye-equivalent concentration is on record?
**A.** Its max dye-equivalent concentration is “inactive”.

**Q.** For `O=C(Cn1c(=O)n(Cc2ccco2)c(=O)c2ccccc21)NCC1CCCO1` (stereo not drawn), which max dye-equivalent concentration is on record?
**A.** The max dye-equivalent concentration was “inactive”.

**Q.** For `O=C(Cn1nc(C(F)(F)F)c2c1CCC2)NCc1ccc(F)cc1`, which max dye-equivalent concentration is on record?
**A.** The max dye-equivalent concentration was “inactive”.

**Q.** For `COC(=O)[C@H](Cc1ccccc1)NC(=O)N1CC(C)OC(C)C1` (stereo partly drawn), which max dye-equivalent concentration is on record?
**A.** The max dye-equivalent concentration was “inactive”.

**Q.** For `O=S(=O)(c1ccc(Sc2nnc3ccccn23)nc1)N1CCOCC1`, which max dye-equivalent concentration is on record?
**A.** The max dye-equivalent concentration was “inactive”.

**Q.** With `CCOC(=O)c1c(C)[nH]c(C)c1C(=O)CSc1nc(N)cc(N)n1` as the compound, how does the max dye-equivalent concentration read?
**A.** The max dye-equivalent concentration was “inactive”.

**Q.** Which max dye-equivalent concentration does the source give for `CCNC(=O)c1c(O)c2cccc3c2n(c1=O)CC3` here?
**A.** Its max dye-equivalent concentration is 22 nM (active).

**Q.** Which max dye-equivalent concentration does the source give for `NS(=O)(=O)c1cc2c(cc1Cl)NC(C(Cl)Cl)NS2(=O)=O` (stereo not drawn) here?
**A.** Its max dye-equivalent concentration is 7200 nM (active).

**Q.** Which max dye-equivalent concentration does the source give for `CCN1CCCC1CNC(=O)Cn1cnc2ccc(S(=O)(=O)N3CCC(C)CC3)cc2c1=O` (stereo not drawn) here?
**A.** The max dye-equivalent concentration was “inactive”.

**Q.** With `CC[C@@H]1Cc2cc(O)ccc2C2=C1c1ccc(O)cc1C[C@H]2CC` as the compound, how does the max dye-equivalent concentration read?
**A.** The max dye-equivalent concentration was 260 nM (active).

**Q.** Which max dye-equivalent concentration does the source give for `CCOc1cccc(/C(O)=C2/C(=O)C(=O)N(CCOC)C2c2ccncc2)c1` (stereo not drawn) here?
**A.** Its max dye-equivalent concentration is “inactive”.

**Q.** For `CN(C)C(=O)c1ccc(-c2cncnc2NC2CCNCC2)cc1`, which max dye-equivalent concentration is on record?
**A.** The max dye-equivalent concentration was “inactive”.

**Q.** Which max dye-equivalent concentration does the source give for `CC(=NCc1ccc2c(c1)OCO2)C1=C(O)c2ccccc2C1=O` here?
**A.** Its max dye-equivalent concentration is “inactive”.

**Q.** With `S=c1[nH]nc(SCc2ccccc2Cl)c2[nH]cnc12` as the compound, how does the max dye-equivalent concentration read?
**A.** The max dye-equivalent concentration was “inactive”.

**Q.** With `COc1ccc(-c2cc3ccc(OCc4nn[nH]n4)cc3oc2=O)cc1` as the compound, how does the max dye-equivalent concentration read?
**A.** Its max dye-equivalent concentration is 11000 nM (active).

**Q.** With `O=C(NCCc1ccccn1)c1ccc(COc2ccccc2)o1` as the compound, how does the max dye-equivalent concentration read?
**A.** Its max dye-equivalent concentration is “inactive”.

**Q.** With `COc1ccccc1Cc1nc(-c2ccc(C)cc2)no1` as the compound, how does the max dye-equivalent concentration read?
**A.** The max dye-equivalent concentration was 17 nM (active).

**Q.** For `COC(=O)c1ccccc1NC(=O)c1cncc(Br)c1`, which max dye-equivalent concentration is on record?
**A.** The max dye-equivalent concentration was “inactive”.

**Q.** With `O=C(NCCc1ccc2c(c1)OCCO2)c1cc2ccccc2o1` as the compound, how does the max dye-equivalent concentration read?
**A.** The max dye-equivalent concentration was “inactive”.

**Q.** For `CCc1ccc2oc(-c3ccc(N)cc3)nc2c1`, which max dye-equivalent concentration is on record?
**A.** Its max dye-equivalent concentration is 140 nM (active).

**Q.** With `O=C(CSc1nnc(-c2ccc(NS(=O)(=O)c3ccccc3)cc2)o1)NCC1CCCO1` (stereo not drawn) as the compound, how does the max dye-equivalent concentration read?
**A.** Its max dye-equivalent concentration is “inactive”.

**Q.** For `COc1cc(C2C(C#N)=C(N)Oc3n[nH]c(-c4ccccn4)c32)cc(OC)c1OC` (stereo not drawn), which max dye-equivalent concentration is on record?
**A.** The max dye-equivalent concentration was “inactive”.

**Q.** For `Cc1ccccc1N1CCN(S(=O)(=O)C[C@@]23CC[C@H](C[C@H]2NC(=O)[C@@H](N)CCS(C)(=O)=O)C3(C)C)CC1`, which max dye-equivalent concentration is on record?
**A.** Its max dye-equivalent concentration is “inactive”.

**Q.** Which max dye-equivalent concentration does the source give for `O=C(O)C1CC(=O)N(Cc2cccnc2)C1` (stereo not drawn) here?
**A.** The max dye-equivalent concentration was “inactive”.

**Q.** For `CS(=O)(=O)Nc1cccc(-c2cncnc2Nc2ccccc2)c1`, which max dye-equivalent concentration is on record?
**A.** Its max dye-equivalent concentration is “inactive”.

**Q.** Which max dye-equivalent concentration does the source give for `Cc1ccccc1OCCC(=O)Nc1c(C)n(C)n(-c2ccccc2)c1=O` here?
**A.** The max dye-equivalent concentration was “inactive”.
